This is a sample that favours compounds with a hit; in the whole collection about 10% have one here.
SW480 rerep: A quantitative high throughput screen for small molecules that induce DNA re-replication in SW480 colon adenocarcinoma cells. SW480 DNA re-replication, Hoechst DNA content imaging, 48 h. 1.8% of 340,000 active. Potency, µM (series often up to 46.1 µM), for the others: top-dose re-replication activation, most hits filed as activators; also: % of control where 0% means no effect; nearly all actives have a fitted effect of over 55% in size
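Treated cells incubate 48 hr (37 C, 5% CO2), are stained 40 min with Hoechst, and nuclear fluorescence is enumerated; a rise in nuclei with high DNA signal marks re-replication.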
KB-V1 cytotox: qHTS assay for MDR1-selective chemotherapeutics: Primary screen using the drug-selected MDR subline cells KB-V1; 3.4% of 400,000 active; KB-V1 MDR cells viability, CellTiter-Glo, 72 h; Potency, µM (highest dose often 46.1 µM), most hits filed as cytotoxic; also: % is scaled to controls: 0 for no effect and ±100 for the full control effect; nearly all actives have a fitted effect of over 60% in size
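In this primary screen, KB-V1 cells overexpressing P-gp are incubated with library compounds (lowest to highest concentration) for 72 h at 37 degrees C before a luminescent ATP viability read.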
RORgamma inh: qHTS for inhibitors of ROR gamma transcriptional activity. 5.4% of 310,000 active. Potency, µM (titrated, usually from 53.6 µM), for the others: at the top dose activity change, negative = inhibition, usual class: inhibitors. Drosophila S2 Gal4-RORgamma UAS-luciferase reporter, 20 h. Nuclear receptor ROR-gamma (Mus musculus), P51450; also: % is scaled to controls: 0 for no effect and ±100 for the full control effect; nearly all actives have a fitted effect of over 60% in size
Target sequence (P51450 whole entry, looked up, the tested form may be a part): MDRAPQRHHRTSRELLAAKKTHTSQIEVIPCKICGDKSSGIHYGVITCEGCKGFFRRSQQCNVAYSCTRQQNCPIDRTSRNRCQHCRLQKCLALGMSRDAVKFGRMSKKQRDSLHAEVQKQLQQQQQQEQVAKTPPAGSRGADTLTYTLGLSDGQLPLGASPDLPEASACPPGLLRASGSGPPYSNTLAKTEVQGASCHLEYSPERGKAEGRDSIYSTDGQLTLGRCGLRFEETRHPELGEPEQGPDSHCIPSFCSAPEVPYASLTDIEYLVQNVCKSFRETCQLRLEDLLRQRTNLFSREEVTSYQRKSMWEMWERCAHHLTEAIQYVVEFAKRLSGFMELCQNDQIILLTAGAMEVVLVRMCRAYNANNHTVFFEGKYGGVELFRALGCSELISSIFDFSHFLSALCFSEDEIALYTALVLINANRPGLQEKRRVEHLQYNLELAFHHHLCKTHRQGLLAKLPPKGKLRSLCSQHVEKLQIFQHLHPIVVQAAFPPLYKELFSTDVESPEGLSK
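Luminescence from a UAS-regulated Photinus luciferase reporter in stably transfected Drosophila Schneider cells is measured; decreased signal marks ROR gamma inhibition. Fusion expression is induced by 700 uM copper sulfate for 20 hr.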
VP16 counter: VP16 counterscreen qHTS for inhibitors of ROR gamma transcriptional activity | Drosophila S2 Gal4-VP16 UAS-luciferase, luminescence, 20 h | AID 2546, 2010 | 3.5% of 310,000 active | Potency, µM (doses to about 53.6 µM), inactives show top-dose activity, negative = inhibition, most hits filed as inhibitors;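 also: Gal4-VP16 expression switched on by copper sulfate through the metallothionein promoter; % is scaled to controls: 0 for no effect and ±100 for the full control effect; nearly all actives have a fitted effect of over 50% in size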
MCF10A rerep: A quantitative high throughput screen for small molecules that induce DNA re-replication in MCF 10a normal breast cells; MCF 10A DNA re-replication, Hoechst nuclear intensity, 48 h; Potency, µM (highest dose often 46.1 µM), without a hit: at the highest dose activity, positive = re-replication, hits mostly activators; 2.9% of 350,000 active; AID 624296, 2012; also: % of control where 0% means no effect; nearly all actives have a fitted effect of over 50% in size
KB-3-1 cytotox: qHTS assay for MDR1-selective chemotherapeutics: Primary screen using the parental adenocarcinoma cell KB-3-1 | 1.4% of 400,000 active | KB-3-1 viability, CellTiter-Glo ATP luminescence, 72 h | Potency, µM (doses to about 46.1 µM), hits mostly cytotoxic; also: % is scaled to controls: 0 for no effect and ±100 for the full control effect; nearly all actives have a fitted effect of over 60% in size
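Cells are dispensed, compounds pinned in, plates held at 37 °C for 72 h, then CellTiter-Glo is added and luminescence read after 10 minutes. Cell line: parental KB-3-1 in phenol-red-free DMEM, 10% FBS.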
Numbers without * were called inactive; i = inactive; u = inconclusive; x = no result shown; [ ] = dose if it differs, or a comment. Calls follow the shape of the dose curve; as a rule, active = well fitted curve in the direction sought with a large enough effect; inconclusive = small, poorly fitted or top-dose-only effect, or another doubt; inactive = no such curve, though single readings can be large; an effect the other way counts as inactive or inconclusive. Potency is read from the fitted curve at half-maximal effect.

SMILES	SW480 rerep	KB-V1 cytotox	RORgamma inh	VP16 counter	MCF10A rerep	KB-3-1 cytotox
CCc1cccc(C)c1NC(=S)NCc1ccc2[nH]c(C)cc2c1	13µM*	i	3.98µM*	10µM*	-1.2%	i
CCOc1cc(CN2CCCC(N3CCN(c4ccc(F)cc4)CC3)C2)ccc1OC (stereo not given)	-47.0%	i	1.2%	-13.2%	4.11µM*	i
C/C(=N/NC(=O)c1ccoc1C)c1ccc(N2CCOCC2)cc1	-10.6%	i	-35.3%	2.1%	-2.7%	i
CC(C)C(=O)Nc1nc2cc3c(cc2s1)OCCO3	5.0%	i	-43.1%	-23.9%	15.5%	i
O=S1(=O)N=C(N/N=C/c2ccco2)c2ccccc21	-3.7%	i	7.94µM*	u	3.6%	i
CC1(C(=O)Nc2ccc(Cl)c(Cl)c2)CCN1C(=O)C1CCCCC1 (stereo not given)	x	i	x	x	x	i
O=C(Nc1ccncc1NC(=O)c1cccc([N+](=O)[O-])c1)c1cccc([N+](=O)[O-])c1	1.7%	i	-2.0%	-13.1%	2.2%	i
NC(=S)NNc1ccc(Cl)c(Cl)c1	u	i	6.31µM*	10µM*	u	i
COC(=O)[C@]12CCCCC=C1N(Cc1ccc3c(c1)OCO3)C(=O)[C@H](CC(=O)NCc1cccc3ccccc13)C2	x	23.1µM*	x	x	x	u
O=C(CCc1ccccn1)NC1CCCc2c1cnn2-c1ccc(F)cc1F (stereo not given)	-4.1%	20.6µM*	u	-12.0%	-2.1%	u
COc1ccc(CNC(=O)c2ccc(-c3nc(CSc4ccccc4)c(C)o3)cc2)c(OC)c1	x	i	x	x	x	i
O=C1CC(c2ccccc2)=Nc2ccc(Br)cc2N1	u	14.6µM*	21.8%	-4.4%	3.7%	u
CC1CN(C(=S)NC(=O)c2ccc(Cl)cc2)CC(C)O1 (stereo not given)	1.4%	i	1.58µM*	0.794µM*	9.4%	i
C#CC[N+]1(CC#Cc2ccccc2)CCCC1	-2.9%	i	3.4%	-1.1%	-3.8%	u
COc1ccc2nc(SCC(=O)N3CC(=O)Nc4ccccc43)c(C#N)cc2c1	5.01µM*	u	1.7%	-20.3%	2.82µM*	2.59µM*
CC(=O)Nc1ccc(-c2ccnc3c2CC(C(=O)NCc2ccccc2)O3)cc1 (stereo not given)	x	1.3µM*	x	x	x	0.0651µM*
Cc1cc(NC(=O)CSc2nc3c(sc4ccccc43)c(=O)n2CCc2ccccc2)n[nH]1	1.6%	i	1.5%	1.5%	10.6%	i
COc1ccc(C2=NN(C(=O)CSc3nc4ccccc4s3)C(c3ccc(F)cc3)C2)cc1 (stereo not given)	6.3%	11.6µM*	-4.9%	-2.4%	2.6%	u
O=C(Nc1cccc(-c2cn3ccccc3n2)c1)C1CC1	-7.0%	18.4µM*	u	-3.8%[0.365 µM]	u	u
CCCCOC(=O)Nc1ccc(S(=O)(=O)Nc2ccc([N+](=O)[O-])cc2)cc1	u	20.6µM*	u	u	15.3%	i
CCCCn1c(NCc2ccc(N(C)C)cc2)nc2ccccc21	-2.2%	u	17.8%	12.6µM*	18.4%	i
Fc1ccc(CNC(=S)NC2CCCC2)cc1	u	u	8.91µM*	u	9.0%	u
O=C(c1ccccn1)c1conc1C(=O)c1ccc(Br)cc1	u	i	12.6µM*	u	u	i
CCC(=O)OCCNc1cc(Sc2nc3ccccc3[nH]2)c2nonc2c1[N+](=O)[O-]	10.3µM*	i	3.16µM*	4.47µM*	1.3µM*	23.1µM*
C=CCNC(=S)NNc1nc(N2CCCC2)nc(N2CCCC2)n1	3.7%	i	2.24µM*	17.8µM*	1.1%	i
SMILES	SW480 rerep	KB-V1 cytotox	RORgamma inh	VP16 counter	MCF10A rerep	KB-3-1 cytotox
CCN1CCN(c2nc3c(c(=O)[nH]c(=O)n3C)n2Cc2ccccc2F)CC1	10.7%	i	34.7%[1.91 µM]	-4.6%	u	i
COc1cc(/C=C2\SC(=S)N(NC(=O)c3ccc(O)c(OC)c3)C2=O)ccc1O	6.0%	i	7.08µM*	u	15.3%	i
FC(F)(F)c1cc(CN2CCC3(CCNCC3)CC2)cc(C(F)(F)F)c1	x	x	-14.5%	-8.8%	x	x
CCCn1c(=O)c(C(=O)NCc2cccnc2)c(O)c2ccccc21	u	10.3µM*	-23.4%	-1.5%	20.5%	i
Cc1cccc2cc(C#N)c(NCCNC(=O)COc3ccccc3)nc12	7.8%	i	u	u	u	u
O=C(NS(=O)(=O)c1ccc(NC(=O)C2CCCO2)cc1)c1ccccc1 (stereo not given)	1.6%	i	-41.5%	-8.0%	-4.4%	i
CC(C)n1nc(C(=O)NNC(=O)c2ccncc2)c2ccccc2c1=O	-5.1%	i	x	x	3.8%	u
O=S(=O)(Nc1ccc(Cc2ccncc2)cc1)c1ccc(Cl)c(Cl)c1	u	5.8µM*	37.8%	u	53.1%	u
COc1ccc2cccc(N3CCN(CCNC(=O)c4ccc(F)cc4)CC3)c2c1	x	x	11.0%	-4.2%	x	x
O=C(Nc1ccc2c(c1)N(C1CCCC1)C(=O)c1ccccc1S2)c1ccccc1	x	i	x	x	x	i
O=C(O)CSC1=NS(=O)(=O)c2ccccc21	x	i	x	x	x	i
COC(=O)c1c(NC(=O)/C=C/c2ccco2)sc2c1CCC2	2.4%	i	7.7%	-18.0%	u	i
CCOC(=O)C1=C[C@@H](C(C)(C)C)N(S(=O)(=O)c2ccc(C)cc2)[C@H]1c1ccc(Cl)c(Cl)c1	x	u	x	x	x	i
O=C(Nc1ccc(Cl)c(C(F)(F)F)c1)C(Cc1ccccc1)NS(=O)(=O)c1cccc2nsnc12 (stereo not given)	x	i	x	x	x	i
O=C(NCc1cc([N+](=O)[O-])ccc1O)c1cccc(NS(=O)(=O)c2ccccc2)c1	-2.5%	i	11.2µM*	12.6µM*	-0.3%	i
CCOC(=O)C1=CCN(S(=O)(=O)c2ccccc2C)C1c1cccc(Cl)c1 (stereo not given)	x	20.6µM*	x	x	x	u
Cc1ccc([N+](=O)[O-])cc1N=Nc1c(-c2ccc([N+](=O)[O-])cc2)[nH]n(C(N)=S)c1=O	8.4%	u	0.316µM*	-10.9%	2.6%	i
O=S(=O)(Nc1ccc(O)c2ncccc12)c1ccccc1F	x	i	x	x	x	i
O=C(NCc1cccc(C(F)(F)F)c1)c1cccc(S(=O)(=O)NCc2ccccc2)c1	132.8%	18.4µM*	u	2.7%	u	i
CSc1n[nH]c2nc3c(c(=O)n12)C1(CCCCC1)Cc1ccccc1-3	u	u	-42.7%	-18.9%	u	u
Cn1c(NCCCO)nc2c1c(=O)n(Cc1cccc(F)c1)c(=O)n2C	x	i	x	x	x	i
Cc1ccc(Cn2nc(C)c(NC(=O)c3cc(-c4ccc(F)cc4)on3)c2C)cc1	x	i	x	x	x	i
